We go through ten sequences from paper PMC5700166.

Common to all, as to assay: protein-binding microarray (PBM); PBM: ~300 nM protein, 6 mM HEPES pH 7.8, 80 mM KCl, 0.5 mM EDTA, 0.5 mM EGTA, 6% glycerol, 35 ng/ul poly-dIdC, 1% milk, 1 h, room temperature; Ap Aiptasia and Nv Nematostella (sea anemones) / Co Capsaspora / Aq Amphimedon (sponge) / Dm Drosophila / Hu human; RHD is the Rel homology domain; high values mean tight binding
Conditions in all cases: dsDNA, one strand shown

One assay has as its target T1, GST-Ap-NF-kB RHD (Exaiptasia pallida (Aiptasia), UniProt A0A913YAJ5 2-422).
T1 sequence: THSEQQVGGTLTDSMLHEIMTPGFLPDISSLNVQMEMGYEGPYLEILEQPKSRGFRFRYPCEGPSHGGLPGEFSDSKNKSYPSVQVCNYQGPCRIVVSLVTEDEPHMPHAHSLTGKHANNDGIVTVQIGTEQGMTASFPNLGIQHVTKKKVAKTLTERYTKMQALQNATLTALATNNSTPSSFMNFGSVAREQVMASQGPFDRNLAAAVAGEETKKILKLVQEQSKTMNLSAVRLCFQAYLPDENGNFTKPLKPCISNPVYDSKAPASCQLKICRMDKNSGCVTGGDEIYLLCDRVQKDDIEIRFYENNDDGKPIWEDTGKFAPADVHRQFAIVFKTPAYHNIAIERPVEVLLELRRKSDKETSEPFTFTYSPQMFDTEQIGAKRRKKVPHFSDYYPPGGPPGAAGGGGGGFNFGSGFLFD

Assay [1] has as its target T2, GST-Nv-NF-kB (Cys allele) (Nematostella vectensis, UniProt E5G601 2-411).
T2 sequence: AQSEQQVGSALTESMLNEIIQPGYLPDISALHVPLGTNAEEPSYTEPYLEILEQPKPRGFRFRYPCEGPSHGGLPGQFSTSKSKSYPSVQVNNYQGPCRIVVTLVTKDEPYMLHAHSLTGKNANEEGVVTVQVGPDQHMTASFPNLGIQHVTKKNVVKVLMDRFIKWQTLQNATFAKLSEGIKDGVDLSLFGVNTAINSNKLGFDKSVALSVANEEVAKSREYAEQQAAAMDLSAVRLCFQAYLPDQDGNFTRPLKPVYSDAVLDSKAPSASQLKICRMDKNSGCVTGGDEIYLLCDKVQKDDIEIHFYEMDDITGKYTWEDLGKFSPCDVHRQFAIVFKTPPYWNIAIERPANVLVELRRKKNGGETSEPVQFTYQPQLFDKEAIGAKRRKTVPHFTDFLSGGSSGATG

A further assay concerns the target T3, GST-Co-NF-kB (Capsaspora owczarzaki, UniProt F1ARL5 200-546).
T3 sequence: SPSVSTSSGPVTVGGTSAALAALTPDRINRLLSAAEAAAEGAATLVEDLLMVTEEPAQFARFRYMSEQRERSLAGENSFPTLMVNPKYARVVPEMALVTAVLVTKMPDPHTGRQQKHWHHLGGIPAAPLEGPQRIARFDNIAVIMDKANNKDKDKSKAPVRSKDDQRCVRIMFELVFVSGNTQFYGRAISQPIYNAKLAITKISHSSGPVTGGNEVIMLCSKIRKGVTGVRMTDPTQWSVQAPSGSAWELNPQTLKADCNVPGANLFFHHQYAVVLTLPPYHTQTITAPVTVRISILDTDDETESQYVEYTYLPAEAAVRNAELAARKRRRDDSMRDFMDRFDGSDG

The target in a further assay is T4, GST-Dm-Relish (Drosophila melanogaster, UniProt Q94527 99-473).
T4 sequence: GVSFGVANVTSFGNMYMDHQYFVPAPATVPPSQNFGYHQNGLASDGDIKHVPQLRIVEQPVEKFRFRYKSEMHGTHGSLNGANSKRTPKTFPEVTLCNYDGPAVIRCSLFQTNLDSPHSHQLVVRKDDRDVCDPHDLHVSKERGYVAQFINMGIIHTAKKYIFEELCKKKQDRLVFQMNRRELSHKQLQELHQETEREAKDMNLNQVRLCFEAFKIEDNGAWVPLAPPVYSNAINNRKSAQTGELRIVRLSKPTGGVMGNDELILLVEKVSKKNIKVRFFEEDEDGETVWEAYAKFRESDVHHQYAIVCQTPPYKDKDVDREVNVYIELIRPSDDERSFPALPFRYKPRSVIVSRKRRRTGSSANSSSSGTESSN

A further assay concerns the target T5, GST-Aq-NF-kB (Amphimedon queenslandica, UniProt A9Y5G7 2-389).
T5 sequence: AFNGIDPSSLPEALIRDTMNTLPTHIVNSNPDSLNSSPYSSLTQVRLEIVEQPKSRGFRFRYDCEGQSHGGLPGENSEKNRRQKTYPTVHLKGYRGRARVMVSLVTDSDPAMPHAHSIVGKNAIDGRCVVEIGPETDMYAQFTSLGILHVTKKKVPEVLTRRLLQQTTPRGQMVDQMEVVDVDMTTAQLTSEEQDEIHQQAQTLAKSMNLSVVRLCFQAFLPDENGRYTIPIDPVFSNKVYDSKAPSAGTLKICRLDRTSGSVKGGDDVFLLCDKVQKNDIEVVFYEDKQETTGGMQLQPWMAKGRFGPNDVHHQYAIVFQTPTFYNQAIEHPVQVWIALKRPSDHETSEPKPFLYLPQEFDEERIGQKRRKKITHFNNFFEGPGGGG

For “CCGATTAACATCAGGGGGATAGATGATGTTAATCGGGTCTTGATTCGCTTGACGCTGCTG”, the binding signal with GST-Ap-NF-kB RHD turned out to be 4.85 z-score; in assay [1], 3.25 z-score; in the assay with GST-Co-NF-kB it was 5.41 z-score; with GST-Dm-Relish it was 2.03 z-score; in the assay with GST-Aq-NF-kB it was 3.47 z-score.

In the case of “CCGATTAACATCAGGATCTCCCCTGATGTTAATCGGGTCTTGATTCGCTTGACGCTGCTG”, the binding signal with GST-Ap-NF-kB RHD was determined as 7.91 z-score; in assay [1], 5.49 z-score; with GST-Co-NF-kB it was 4.26 z-score; with GST-Dm-Relish it was 5.64 z-score; in the assay with GST-Aq-NF-kB, 6.38 z-score.

Take “CCGATTAACATCAAAAAACCCACTGATGTTAATCGGGTCTTGATTCGCTTGACGCTGCTG”: the binding signal with GST-Ap-NF-kB RHD was 2.65 z-score; in assay [1] it was 2.49 z-score; in the assay with GST-Co-NF-kB it was 1.66 z-score; in the assay with GST-Dm-Relish, 5.49 z-score; with GST-Aq-NF-kB, 3.61 z-score.

Take “CCGATTAACATCAGGCCCCCCCCTGATGTTAATCGGGTCTTGATTCGCTTGACGCTGCTG”: the binding signal in the assay with GST-Ap-NF-kB RHD worked out at 5.7 z-score; in assay [1], 4.06 z-score; with GST-Co-NF-kB it was 3.96 z-score; with GST-Dm-Relish, 6.13 z-score; with GST-Aq-NF-kB, 5.74 z-score.

Regarding “CCGATTAACATCACCAAAATCCCTGATGTTAATCGGGTCTTGATTCGCTTGACGCTGCTG”, the binding signal with GST-Ap-NF-kB RHD is 3.22 z-score; in assay [1] it was 2.45 z-score; with GST-Co-NF-kB, 1.36 z-score; with GST-Dm-Relish it was 5.42 z-score; in the assay with GST-Aq-NF-kB, 2.86 z-score.

For the sequence “CCGATTAACATCAGGGGAGAACCTGATGTTAATCGGGTCTTGATTCGCTTGACGCTGCTG”, the binding signal with GST-Ap-NF-kB RHD was determined as 6.35 z-score; in assay [1], 4.58 z-score; with GST-Co-NF-kB, 5.4 z-score; in the assay with GST-Dm-Relish, 5.43 z-score; with GST-Aq-NF-kB, 5.51 z-score.

Turning to “CCGATTAACATCACCCCAGCCCCTGATGTTAATCGGGTCTTGATTCGCTTGACGCTGCTG”, the binding signal worked out at 3.28 z-score in the assay with GST-Ap-NF-kB RHD; 1.93 z-score in assay [1]; 2.88 z-score in the assay with GST-Co-NF-kB; 2.39 z-score in the assay with GST-Dm-Relish; 2.91 z-score in the assay with GST-Aq-NF-kB.

On to “CCGATTAACATCAGGGGGGACAATGATGTTAATCGGGTCTTGATTCGCTTGACGCTGCTG”, for which the binding signal with GST-Ap-NF-kB RHD worked out at 4.56 z-score; in assay [1], 4.19 z-score; in the assay with GST-Co-NF-kB, 6.09 z-score; in the assay with GST-Dm-Relish, 2.95 z-score; with GST-Aq-NF-kB it was 4.16 z-score.

As for “CCGATTAACATCAAGTACCCCCCTGATGTTAATCGGGTCTTGATTCGCTTGACGCTGCTG”, the binding signal in the assay with GST-Ap-NF-kB RHD amounted to 5.57 z-score; in assay [1], 3.68 z-score; with GST-Co-NF-kB, 4.81 z-score; in the assay with GST-Dm-Relish, 4.13 z-score; in the assay with GST-Aq-NF-kB, 3.99 z-score.

For “CCGATTAACATCACGGGAATCCCTGATGTTAATCGGGTCTTGATTCGCTTGACGCTGCTG”, the binding signal was found to be 6.64 z-score in the assay with GST-Ap-NF-kB RHD; 5.96 z-score in assay [1]; 3.81 z-score in the assay with GST-Co-NF-kB; 10.1 z-score in the assay with GST-Dm-Relish; 7.15 z-score in the assay with GST-Aq-NF-kB.
